The record followed here is PubChem BioAssay (NCI).

The panel holds about 79,000 compounds, 15% with a hit somewhere; the sample as a whole holds those more often. Calls of active or inactive are those of the source. Cut-off read from the data, not from the text of the source: active = growth inhibition above about 70%; inactive = the rest.

This assay in a line: NCI Yeast Anticancer Drug Screen. Data for the sgs1 mgt1 strain (AID 161).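 Note: 0% = growth of cultures given vehicle only.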 As to conditions: S. cerevisiae sgs1 mgt1 strain, at 50.0 µM, hits give high values. An outline of the steps:
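This yeast growth screen uses a strain with defined DNA-repair lesions; compound-treated growth is compared with vehicle-treated growth.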
For the molecule `N#Cc1c2c(c(-c3cccs3)n(C3OC(CO)C(O)C(O)C3O)c1=S)CCc1ccccc1-2` (stereo not drawn), the growth inhibition was -3.35% (inactive).

Regarding `CCOC(=O)CCc1c(C)c2c(O)cc(O)cc2oc1=O`, the growth inhibition is -19.5% (inactive).

In the case of `CCOC(=O)C(CCC#N)(CCC#N)C(C)=O`, the growth inhibition is -4.7% (inactive).

On to `O=c1nc2sc3ccccc3c(=O)n2[nH]1`, for which the growth inhibition is -2.85% (inactive).

`CC(C)OCCCN(Cn1c(=S)sc2ccccc21)Cn1c(=S)sc2ccccc21`: the growth inhibition was 85.9% (active).

On to `COC(=O)CCC(CCC(=O)O)([N+](=O)[O-])[N+](=O)[O-]`, for which the growth inhibition was -6.3% (inactive).

For the molecule `CCN1CCCN(CC)C1=O`, the growth inhibition was -4.4% (inactive).

Turning to `COc1ccc(NC2=CC(=O)C(=O)c3ccccc32)nn1`, the growth inhibition is -19.8% (inactive).

`COc1cccc(C(=O)NNC(=O)c2ccc3ccccc3c2)c1`: the growth inhibition is -2.45% (inactive).

`Cc1cccc(Cl)c1NC(=O)c1cccc([N+](=O)[O-])c1`: the growth inhibition was 22.9% (inactive).

As for `COC(=O)C1=C(C(=O)OC)C(=Nc2ccccc2)c2ccccc2C1=O`, the growth inhibition is 74.2% (active).

With `Cc1nc2ccccc2nc1N1CCCC1`, the growth inhibition was -26.9% (inactive).

`COc1ccc(N=C2C(=Nc3ccc(OC)cc3)N(c3ccc(OC)cc3)C(=S)N2C)cc1`: the growth inhibition was -39% (inactive).

With `CCSc1ccc(C)cc1`, the growth inhibition was -20.8% (inactive).

Take `COc1ccc(/C(Br)=C2\OC(=O)c3ccccc32)cc1`: the growth inhibition was -13.4% (inactive).

As for `NC(N)=NC1NCC(=O)S1` (stereo not drawn), the growth inhibition was 4.3% (inactive).

Consider `COc1ccc(N)c(C(O)CCNC(C)=O)c1` (stereo not drawn), for which the growth inhibition was -25.9% (inactive).

Take `CCCCNc1nc(SC)nc2nc[nH]c12`: the growth inhibition was -41.1% (inactive).
